Assay outcomes: PubChem, National Center for Advancing Translational Sciences (NCATS)
PNC assembly inh: High Content Assay for Compounds that inhibit the Assembly of the Perinucleolar Compartment; activity change (PNC), negative = inhibition, % at 10 µM; AID 2417, 2010; PC3M PTB-GFP, PNC prevalence imaging, 16 h; stronger effect = lower value; 140,000 tested, 3.1% active;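 active means readout at or below -70, meaning at least 70% loss of cells showing the perinucleolar compartment, a nuclear body marking cancer cells; inconclusive means readout between -30 and a set limit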
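Compounds are pinned in duplicate onto adhered PC3M cells stably expressing GFP-tagged PTB and incubated 16 h at 37 C. Cells are then fixed, nuclei stained with Hoechst, and PNC-positive cells counted.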
IMPase Li cell: qHTS Assay for Identifying the Cell-Membrane Permeable IMPase Inhibitors: Potentiation with Lithium; CHO-M1 cells, IP1 TR-FRET (IP-One), carbachol + lithium; Potency, µM (series often up to 59.4 µM), hits mostly inhibitors; 210,000 tested, 0.35% active;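 further: IP1 builds up when IMPase is blocked and the TR-FRET signal falls; nearly all actives have a fitted effect of over 50% in size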
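Lithium-sensitised IP1 accumulation assay; M1-expressing CHO cells treated 30 min at 37C with compound. Competitive antibody detection by time-resolved FRET followed a 10 min room-temperature lysis step.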
HPGD inh: qHTS Assay for Inhibitors of HPGD (15-Hydroxyprostaglandin Dehydrogenase) | purified HPGD, NADH fluorescence kinetic, PGE2 substrate | 150,000 tested, 4.3% active | AID 894, 2007 | Potency, µM, hits mostly inhibitors; active means well fitted inhibition curve with a large enough effect, not every such curve was filed as active; inconclusive means small, poorly fitted or top-dose-only effect, or another doubt; inactive means no such curve, though single readings can be large or run the other way
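NADH formation kinetics: reaction with 30 uM PGE2 and 1 mM NAD+ (final), 20 nM enzyme, Tris-HCl pH 8 with Tween 20, after 15 min compound preincubation at room temperature. Fluorescence change, last versus first of five reads.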
IMPase inh: qHTS Assay for Identifying the Cell-Membrane Permeable IMPase Inhibitors | Inositol monophosphatase 1 (Rattus norvegicus), P97697 | 120,000 tested, under 10 active | inhibition (IP1 accumulation), % at 46.1 µM | CHO-M1 cells, IP1 accumulation, HTRF TR-FRET ratio; active means well fitted curve in the direction sought with a large enough effect in the signal ratio, not every such curve was filed as active; inconclusive means small, poorly fitted or top-dose-only effect, or a change in a side signal; inactive means no such curve, though single readings can be large or run the other way; the % refers to the signal ratio;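 further: cells stimulated with carbachol in lithium chloride buffer; higher means more IMPase inhibition seen as more IP1 and lower FRET ratio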
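Carbachol-driven Gq signalling in CHO-M1 cells (2000/well) generates IP1. Compounds that block IMPase raise IP1 and so reduce the FRET signal from Eu-anti-IP1 and d2-IP1 after a 10 min room-temperature lysis.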
15-hLO-2 inh: qHTS Assay for Inhibitors of 15-hLO-2 (15-human lipoxygenase 2); Potency, µM (series often up to 57.1 µM), usual class: inhibitors; 110,000 tested, 0.56% active; purified 15hLO-2, xylenol orange hydroperoxide absorbance; Polyunsaturated fatty acid lipoxygenase ALOX15B (Homo sapiens), O15296; AID 881, 2007; further: nearly all actives have a fitted effect of over 60% in size
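Enzyme 50 nM, AA 45 uM, 25 mM Hepes pH 7.5 + 0.01% Triton X-100; cpd preinc 15 min RT, rxn 90 min RT; stop/detect with 200 uM XO + 300 uM Fe(II) in 50 mM H2SO4, 30 min; A573/A405.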
ALOX12 inhib: qHTS Assay for Inhibitors of 12-hLO (12-human lipoxygenase). Polyunsaturated fatty acid lipoxygenase ALOX12 (Homo sapiens), P18054. purified 12-hLO, xylenol orange hydroperoxide absorbance. Potency, µM (top dose mostly 57.1 µM), usual class: inhibitors. 150,000 tested, 0.12% active; further: nearly all actives have a fitted effect of over 55% in size
Target sequence (P18054 whole entry, looked up): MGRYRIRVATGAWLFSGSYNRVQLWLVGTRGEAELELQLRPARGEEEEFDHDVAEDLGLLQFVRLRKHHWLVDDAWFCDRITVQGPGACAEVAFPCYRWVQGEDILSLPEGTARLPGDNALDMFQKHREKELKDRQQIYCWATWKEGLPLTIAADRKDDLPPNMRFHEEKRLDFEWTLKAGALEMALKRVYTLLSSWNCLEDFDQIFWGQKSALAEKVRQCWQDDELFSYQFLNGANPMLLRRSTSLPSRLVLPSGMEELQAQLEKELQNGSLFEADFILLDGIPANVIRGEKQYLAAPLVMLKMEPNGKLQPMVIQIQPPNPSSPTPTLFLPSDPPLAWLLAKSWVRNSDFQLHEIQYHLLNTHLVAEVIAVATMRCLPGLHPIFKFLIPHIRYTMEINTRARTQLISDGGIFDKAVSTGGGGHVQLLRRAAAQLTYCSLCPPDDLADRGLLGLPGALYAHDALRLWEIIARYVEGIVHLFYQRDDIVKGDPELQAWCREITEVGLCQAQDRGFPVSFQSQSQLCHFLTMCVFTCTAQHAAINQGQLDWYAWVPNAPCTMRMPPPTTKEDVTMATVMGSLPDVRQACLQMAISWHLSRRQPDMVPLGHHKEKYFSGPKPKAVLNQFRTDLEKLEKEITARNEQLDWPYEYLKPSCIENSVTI
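Xylenol orange chromogenic assay: hydroperoxide from 12hLO oxidises Fe(II), giving red-shifted Fe(III)-XO absorbance. Conditions: 150 nM enzyme, 40 uM arachidonic acid, 25 mM Hepes pH 7.0, 0.01% Triton X-100, 30 min, room temperature.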
A number is an active result; - = inactive; ? = inconclusive; . = no result shown; [ ] = dose if it differs, or a comment. The list is not random: actives were taken first. Their share in the collection is about 5.3%. Unless noted, the call rests on the fitted dose curve; in most records, active means well fitted curve in the direction sought with a large enough effect; inconclusive means small, poorly fitted or top-dose-only effect, or another doubt; inactive means no such curve, though single readings can be large; an effect the other way counts as inactive or inconclusive.

SMILES | PNC assembly inh | IMPase Li cell | HPGD inh | IMPase inh | 15-hLO-2 inh | ALOX12 inhib
CCOc1ccc(NC(=O)CC2C(=O)N(CC)C(=S)N2CCNC(C)=O)cc1 (configuration not stated) | - | - | - | . | . | -
Cc1cccc(OCCCCCn2ccnc2)c1 | ? | - | - | - | - | -
O=C(CSc1n[nH]c(-c2cccs2)n1)NCc1ccc2c(c1)OCO2 | ? | - | 12.6µM | - | - | -
O=c1cc(-c2ccccc2)[nH]c2ccccc12 | ? | - | 12.6µM | - | - | -
COc1ccc(CN=C2NC(=O)CC(C(=O)Nc3cc(C)cc(C)c3)S2)cc1 (configuration not stated) | -84 | - | - | . | . | -
COC(=O)c1ccc(CSc2nnc(SCc3ccc(C(=O)OC)o3)s2)o1 | ? | - | - | - | - | -
CC(C)COC(=O)n1ccc(C(=O)N2CCCCC2)n1 | - | - | 10µM | - | - | -
CCCCOc1ccc(Cl)cc1CSc1n[nH]c(C)n1 | - | - | - | - | . | -
CCN=c1scc(-c2ccccc2)n1/N=C/c1ccccn1 | -125 | - | - | . | . | -
CC1=C(CCC(=O)O)c2cc3nc(cc4[nH]c(cc5[nH]c(cc1n2)c(C)c5C(C)O)c(C)c4C(C)O)C(C)=C3CCC(=O)O (configuration not stated) | . | - | - | . | - | -
COC(=O)c1ccc(C(NC(=O)OCc2ccccc2)/C(=C/[C@@H](C)C(=O)NCc2ccc(OC)c(OC)c2)c2cccnc2)cc1 (some centres not stated) | . | - | - | . | - | -
CSc1ccccc1N=CC1=C(O)CC(C)(C)CC1=O | -100 | - | - | - | . | -
COC(=O)c1ccccc1NC(=O)C(C)Oc1ccccc1 (configuration not stated) | ? | - | - | ? | . | -
CC(=O)Nc1ccc(S(=O)(=O)n2nc(-c3ccc(C)cc3)nc2N)cc1 | - | - | 6.3µM | - | - | -
CN(C)CCN1C(=O)C(O)=C(C(=O)c2cc3ccccc3o2)C1c1ccc(N(C)C)cc1 (configuration not stated) | -119 | - | - | - | . | -
CN(C)S(=O)(=O)c1ccc(Cl)c(C(=O)Nc2cccc([N+](=O)[O-])c2)c1 | . | - | . | . | . | .
CCNC(=O)CCS(=O)(=O)c1ccc2ccccc2c1 | - | - | 31.6µM | - | . | -
CC(CC(=O)NC1CCCC1)c1ccccc1 (configuration not stated) | ? | - | 2.51µM | - | - | -
Cn1c(=O)c([N+](=O)[O-])c(NCC(O)c2ccccc2)c2ccccc21 (configuration not stated) | - | - | 25.1µM | . | . | -
COC(=O)CSc1nnc(CNC(=O)c2ccc(OC)c(OC)c2)n1C | . | - | . | . | . | .
CC1(C)CC(=O)C=C(NCC2CCCO2)C1 (configuration not stated) | - | - | - | - | - | -
CCC(C)n1c(SCc2ccc([N+](=O)[O-])cc2)nc2ccsc2c1=O (configuration not stated) | -119 | - | - | - | . | -
CC1(C)CC(=O)C(C=NCC(N)=O)=C(O)C1 | - | . | - | - | - | -
O=C(NC(=S)Nc1ccc(N2CCCCC2)cc1)c1ccco1 | - | - | 17.8µM | - | . | -
CN1CCN(c2ccc(S(=O)(=O)N3CCCCC3)cn2)CC1 | -82.6 | - | - | - | - | -
SMILES | PNC assembly inh | IMPase Li cell | HPGD inh | IMPase inh | 15-hLO-2 inh | ALOX12 inhib
CN(C)c1nc(N)nc(CSc2ncc(Cl)cc2Cl)n1 | ? | - | 8.9µM | - | - | -
Cc1nc2sc3c(c2c(=O)o1)CCC3 | - | - | 20µM | - | - | -
COC(=O)c1cn(NC(=O)C2CCCO2)c(=O)c2ccccc12 (configuration not stated) | - | - | - | - | . | -
CC(=O)Nc1ccc(S(=O)(=O)NCc2ccc(C)cc2)cc1 | -109.7 | - | - | - | - | -
COc1ccc2c(C)cc(SCC(=O)Nc3nsc(-c4ccc(C)cc4)n3)nc2c1 | - | - | - | . | . | -
Cc1ccc(Cl)c(OCC(=O)Nc2sc(C)c(C)c2C#N)c1 | - | . | . | - | . | -
CC(C)CNC(=O)c1cccc(NC(=O)CCc2ccccc2)c1 | . | - | . | . | . | .
O=C(N/N=C\c1cccc(Cl)c1)c1n[nH]c2c1CCCC2 | - | - | - | - | . | -
Cc1cccc([N+](=O)[O-])c1C | . | - | - | . | - | -
Cc1cc(C(=O)Nc2sc3c(c2C#N)CCCC3)no1 | - | - | 28.2µM | - | . | -
O=C1CC2(CCCC2)CC(=O)N1CCCCNCC1COc2ccccc2O1 (configuration not stated) | . | - | . | . | . | .
CCN1CCN(S(=O)(=O)c2ccc(Oc3ccccc3OC)cc2)CC1 | . | - | . | . | . | .
CCc1ccc(N(CC)C(=O)c2ccc3c(Cl)c4c(nc3c2)CCC4)cc1 | - | - | ? | . | . | -
Cc1cc(N2CCCCC2)n2nc(C)c(-c3ccccc3)c2n1 | -82 | . | . | - | - | -
O=C(N/N=C(\Cc1ncc[nH]1)c1ccccc1)c1cccnc1 | . | - | . | . | . | .
Cc1sc(NC(=O)CSc2nnc(C(C)C)n2C)c(C#N)c1C | -86 | - | - | -[0.369 µM] | . | -
O=S(=O)(c1ccc(N2CCCCCC2)nc1)N1CCCC1 | . | - | . | . | . | .
CCCCNC(=O)CSc1nc2ccccc2n1S(=O)(=O)c1ccc(Br)cc1 | - | - | 2.5µM | . | . | -
Nn1cnn(Cc2ccccc2)c1=S | - | - | 20µM | - | - | -
Cn1cccc1Cc1nnc(SCC(=O)Nc2ccc3c(c2)OCO3)n1-c1ccc(F)cc1 | - | - | - | - | . | -
O=C(NNS(=O)(=O)c1ccccc1)C1CCN(S(=O)(=O)c2ccccc2)CC1 | - | - | - | - | ? | -
O=C(Nc1ccccc1C(=O)N/N=C/c1ccco1)c1ccccc1 | - | - | - | . | . | -
CCOC(=O)Cn1c(=NC(=O)c2cc(-c3cccs3)nc3ccccc23)sc2cc(S(N)(=O)=O)ccc21 | - | - | ? | . | . | -
Cc1cccn2c(=O)c(C=O)c(N3CCN(c4ccccc4)CC3)nc12 | . | - | . | . | . | .
COc1ccccc1NC(=O)c1c(C)oc2c1CCCC2 | -114 | - | - | - | . | -
CC(C)CC1(C(=O)NCCc2c[nH]c3ccccc23)C=CCN1C(=O)c1ccccc1 (configuration not stated) | - | - | - | . | - | -
O=C(NCc1cccs1)c1nc2c(nnn2Cc2ccccc2Cl)c(=O)[nH]1 | - | - | 6.3µM | . | . | -
CC(C)(C)n1nnnc1C(c1ccc(Cl)cc1)N1CCCc2ccccc21 (configuration not stated) | -88.3 | - | - | - | - | -
